Assay results published in publication PMC5540273 (PLoS ONE, 2017).
Values joined by “and” are separate entries in the source; they are usually repeats but may differ in a detail not shown here. Equal entries are not always repeated. Where two headings read alike, the source gives them in different places.

Key:
Conditions in all cases: concentration: 1 μM, replicates: in singlicate, n = 1
[1] = tested on: AAK1
[2] = tested on: ABL1-nonphosphorylated
[3] = tested on: ABL1-phosphorylated
[4] = tested on: ABL2
[5] = tested on: ACVR1B
[6] = tested on: ACVR1
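Further: KINOMEscan kinase panel screen.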

Structure (SMILES)	%Inh [1]	%Inh [2]	%Inh [3]	%Inh [4]	%Inh [5]	%Inh [6]	%Inh ([2]; 1 µM)	%Inh ([3]; 1 µM)	%Inh ([4]; 1 µM)	%Inh ([5]; 1 µM)	%Inh ([1]; 1 µM)	%Inh ([6]; 1 µM)
O=C1Cc2cc(Nc3nc(NCc4cccc(S(=O)(=O)C(F)(F)F)c4)ncc3C(F)(F)F)ccc2N1	8%	0%	0%	0%	0%	3%						
N#Cc1c(N2CCOCC2)sc(-c2ccn[nH]2)c1-c1ccc(Cl)cc1	70%	42%	0%	9%	15%	0%						
NCC(NC(=O)c1cc(-c2cn[nH]c2)c(-c2ccnc3[nH]ccc23)s1)c1ccccc1.O=C(O)C(F)(F)F.O=C(O)C(F)(F)F (stereo not drawn) [GSK1325775]	86%	1%	0%	0%	0%	52%						
Cc1cn2c(=O)cc(N3CCOCC3)nc2n1Cc1cccc(Cl)c1Cl [GSK2334006]	14%	73%	63%	41%	9%	18%						
CCn1cnc2c(N)ncnc21 [GW345098]	0%	33%	35%	12%	0%	7%						
O=C(NCCCN1CCOCC1)c1cccc(Nc2nccc(Nc3ccc(Oc4ccccc4)cc3)n2)c1 [GW663929]	8%	73%	45%	47%	0%	14%						
O=C(Nc1cccc(-c2nn3ncccc3c2-c2ccnc(Nc3cccc(C(F)(F)F)c3)n2)c1)c1c(F)cccc1F [GSK299495]	2%	18%	9%	35%	0%	9%						
Cl.Oc1cccc(Nc2ccnc3cc(-c4ccncc4)ccc23)c1 [GW494601]	42%	100%	99.9%	99.4%	67%	99.8%						
CC(C)Oc1ccc2c(-c3ccnc(Nc4ccc(N5CCN(C)CC5)cc4)n3)cnn2n1 [GW696155]	90%	39%	53%	14%	0%	69%						
[2H]C([2H])(c1cccc(C(F)(F)F)c1C)n1ccn2c(=O)nc(N3CCOCC3)cc12 [GSK2336394]	0%	0%	0%	17%	0%	0%						
Cc1ccc(NC(=O)c2ccnc(N3CCN(C)CC3)c2)cc1-c1ccc(C(=O)NCC2CC2)cc1 [GW775604]	0%	45%	0%	0%	0%	0%						
Cn1cc(-c2ccc3c(c2)CCN3C(=O)Cc2ccccc2Cl)c2c(N)ncnc21 [GSK2608885]	25%	95.9%	23%	85%	0%	0%						
Cl.Cl.Cl.Fc1ccc(-c2ncn(C3CCNCC3)c2-c2ccnc(Nc3ccccc3)n2)cc1 [SB-238039]	0%					16%	0% and 63%	31% and 12%	5% and 3%	58% and 31%		
Nc1nccc(-c2c(-c3ccc(F)cc3)ncn2C2CCN(CC(F)(F)F)CC2)n1 [SB-236560]	5%	46%	0%	0%	0%	19%						
O=C(c1ccc(-c2cc(-c3c[nH]nc3-c3ccccn3)ccn2)cc1)N1CCOCC1 [GW812171]	0%	36%	29%	2%	76%	0%						
COc1cc2c(cc1OCCN1CCN(C)CC1)ncc1c3ccc(C#N)cc3[nH]c21	96.2%	82%	69%	6%	0%	0%						
COc1cc(Nc2nccc(N3CCC(NC(=O)c4cccc(NC(C)=O)c4)C3)n2)cc(OC)c1OC (stereo not drawn) [GSK1379754]	76%	0%	0%	13%	0%	63%						
Cc1cccc(Cn2ccn3c(=O)cc(N4CCOCC4)nc23)c1 [GSK2297542]	15%	7%	0%	13%	0%	0%						

Structure (SMILES)	%Inh [1]	%Inh [2]	%Inh [3]	%Inh [4]	%Inh [5]	%Inh [6]	%Inh ([2]; 1 µM)	%Inh ([3]; 1 µM)	%Inh ([4]; 1 µM)	%Inh ([5]; 1 µM)	%Inh ([1]; 1 µM)	%Inh ([6]; 1 µM)
COc1ccc(COc2cc(-n3cnc4ccccc43)sc2C(N)=O)cc1 [GSK1024304]	29%	0%	0%	15%	0%	0%						
COc1ccc(S(=O)(=O)NC2CCN(c3cc(C)nc(Nc4cccc(C#N)c4)n3)CC2)cc1.O=C(O)C(F)(F)F [GSK1653539]	0%	0%	0%	1%	0%	0%						
O=c1cc(N2CCOCC2)nc2n(Cc3cccc(Cl)c3Cl)c(C3CC3)nn12 [GSK2358994]	14%	28%	20%	5%	0%	0%						
COC(=O)Nc1nc2cc(Oc3ccc(NC(=O)Nc4cc(F)ccc4F)cc3)ccc2[nH]1.Cl [GW701424]	30%	94.5%	40%	74%	0%	0%						
NS(=O)(=O)c1cccc(-c2ccc3nccc(-c4cccc(S(N)(=O)=O)c4)c3c2)c1 [GW867253]	27%	36%	15%	0%	0%	0%						
NCCNS(=O)(=O)c1ccc(-c2ccnc3[nH]ccc23)cc1 [GSK977617]		0%				0%		9% and 0%	22% and 1%	3% and 0%	67% and 57%	
CSc1ccc(-c2cc3ncnc(SCC(=O)O)c3s2)cc1	0%	0%	0%	0%	0%	0%						
CN(C1=C(c2ccccc2)C(=O)NC1=O)c1ccccc1 [SB-334860]	7%	0%	0%	0%	0%	1%						
O=c1cc(N2CCOCC2)nc2n(Cc3cccc(C(F)(F)F)c3)ccn12 [GSK2297543]	0%	0%	0%	3%	0%	5%						
Cc1cccc(-c2nc(Nc3ccc4ncsc4c3)c3ccccc3n2)n1 [GW867588]	7%	0%	0%	20%	35%	15%						
COc1ccc(Nc2nccc(N3CCC(NC(=O)Nc4cccc(C(C)=O)c4)C3)n2)cc1 (stereo not drawn) [GSK1379731]	0%	0%	0%	7%	0%	0%						
Cc1c(Cn2c(C)nn3c(=O)cc(N4CCOC(C)C4)nc23)cccc1C(F)(F)F (stereo not drawn) [GSK2344444]	0%	0%	0%	11%	0%	0%						
Cn1ccc2ncnc(Oc3ccc(NC(=O)Nc4ccncc4)c(Cl)c3)c21	0%	31%	3%	0%	23%	0%						
Nc1nc(-c2ccc3c(N)n[nH]c3c2)cc(N2CCCC2)n1 [GSK2227430]	17%	0%	0%	0%	0%	0%						
N#Cc1ccc(-c2cc(-c3c[nH]nc3-c3ccccn3)ccn2)cc1 [GW693028]	0%	7%	29%	10%	56%	59%						
C[C@@H](Oc1cc(-n2cnc3ccc(NC(=O)NC(C)(C)C)cc32)sc1C(N)=O)c1ccccc1Cl [GSK346294]	15%	0%	0%	9%	0%	0%						
CC(C)(CN)c1nc(-c2ccc(Cl)c(O)c2)c(-c2ccncc2)[nH]1.O=C(O)C(F)(F)F [SB-477794]	0%						96.1% and 94.7%	99.4% and 98.9%	92.4% and 89%	87% and 91.7%		96.5% and 93.4%
COc1ccc(CNC(=O)NC2CCN(c3ccnc(Nc4ccc(OC)cc4)n3)C2)cc1 (stereo not drawn) [GSK1379727]	0%	0%	0%	2%	0%	0%						
